The campaign covered roughly 340,000 compounds. About 12,000 (3.5%) were called active. Inconclusive results (about 18%) are left out. This is one part of a sample in which actives are shown more often than they occur. Calls come from the whole dose curve; as a rule, active = well fitted inhibition curve with a large enough effect; inconclusive = small, poorly fitted or top-dose-only effect, or another doubt; inactive = no such curve, though single readings can be large or run the other way.
Experiment: qHTS Assay for Inhibitors of Hepatitis C Virus (HCV)
Conditions: Huh7.5.1 HCVcc-Cre infection, luciferase reporter, 44 h; series mostly up to 41.8 µM; activity change, negative = inhibition: at the top concentration
Method in brief: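 Whole-lifecycle infectious HCVcc-Cre system; cells 1,000/well, compound then virus (~0.5 moi) added 4 h after plating, 44 h culture. Luciferase read 15 sec following 15 min substrate incubation, room temp.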
% is set by controls: 0 for no effect and ±100 for the full control effect; potency is the fitted concentration of half-maximal effect.

Row | Structure (SMILES) | activity change, negative = inhibition | Potency
1 | Cc1cc(C(=O)OCC(=O)Nc2ccccc2Cl)c(C)o1 | 22.3% (inactive) | 
2 | Cc1ccc(NC(=O)Cn2cnc3c(OCc4ccccc4)ncnc32)cc1C | 4.25% (inactive) | 
3 | Cc1ccc(Cl)cc1N1CCN(C(=O)c2cccc3c(=O)c(C)c(-c4ccccc4)oc23)CC1 |  | 10 µM (active)
4 | O=C(O)CSCC(=O)Nc1cccc(C(F)(F)F)c1 | 5.73% (inactive) | 
5 | COc1ccc(NS(=O)(=O)c2ccc(N3CCOCC3)c(NC(=O)/C=C/C(=O)O)c2)cc1 | -1.43% (inactive) | 
6 | CN(CCNC(=O)c1cc2c(-c3ccccc3F)nn(C)c2s1)C1CCCCC1 |  | 12.6 µM (active)
7 | Cc1ccc(NC(=O)CSCC(=O)Nc2sccc2C#N)cc1 | 7.78% (inactive) | 
8 | CC(=O)c1ccc(NC(=O)CCNS(=O)(=O)c2cc(Br)cnc2N)cc1 | -1.13% (inactive) | 
9 | COc1ccc(C(=O)COC(=O)CN2C(=O)C3CC=CCC3C2=O)c(OC)c1 (stereo not given) | 1.76% (inactive) | 
10 | COc1ccc(Nc2ccc3ccccc3c2)cc1 | -3.86% (inactive) | 
11 | Cc1ccc(NC(=O)C2CCCN(S(=O)(=O)c3c(C)noc3C)C2)c(C)c1 (stereo not given) | -11.6% (inactive) | 
12 | CCOC(=O)c1c(-c2ccccc2)oc2ccc(OCC(N)=O)cc12 |  | 10 µM (active)
13 | Cc1cc(Br)ccc1NC(=O)c1cnc(N2CCN(c3ccccn3)CC2)c2ccccc12 |  | 2.51 µM (active)
14 | NC1=NC(c2ccc([N+](=O)[O-])cc2)N(c2ccc(F)cc2)C(N)=N1 (stereo not given) | 10.2% (inactive) | 
15 | O=C(Cc1ccccc1)n1nc(-c2ccccc2)nc1NCc1ccco1 | 6.35% (inactive) | 
16 | COc1cccc(NC(=O)CN(C)C(=O)c2cc(C3CC3)nn2-c2ccccc2)c1 | -21.5% (inactive) | 
17 | COc1ccc(NC(=O)N(C)C[C@H]2Oc3ccc(NC(=O)C4CC4)cc3C(=O)N([C@H](C)CO)C[C@@H]2C)cc1 | -1.35% (inactive) | 
18 | COc1cc(OC)cc(-c2c(C#Cc3ccsc3)c3cc(-c4ccc(OC)cc4F)ccc3n2C)c1 | 8.06% (inactive) | 
19 | CN(C)c1ccc(-n2cccc2/C=C2/SC(=Nc3ccc(F)cc3)NC2=O)cc1 | -22% (inactive) | 
20 | CC(=O)Nc1cccc(-c2cnc3ccccc3n2)c1 | -2.87% (inactive) | 
21 | Nc1ncnc2c1cnn2C1CC(O)C(CO)O1 (stereo not given) | 24.9% (inactive) | 
22 | COc1ccccc1C(=O)NCC(=O)NCCSc1ccc(Br)cc1 | 31.4% (inactive) | 
23 | COc1ccc(-c2csc(NC(=O)c3ccc(N4C(=O)CCC4=O)cc3)n2)cc1OC | -26.9% (inactive) | 
24 | CCOc1ccc(CCNC(=O)COC(=O)c2c(OC)cccc2OC)cc1OCC | -15.3% (inactive) | 
25 | CCCCNC(=O)N(O)C1N(/N=C/c2ccccc2O)C(=S)SC1(C)C (stereo not given) |  | 7.08 µM (active)

Row | Structure (SMILES) | activity change, negative = inhibition | Potency
26 | CC[n+]1cc(C)ccc1/C=C/c1ccc(N(C)C)cc1 |  | 5.62 µM (active)
27 | CCOC(=O)c1cc2c(=O)n3ccccc3nc2n(CC(C)C)c1=NC(=O)c1c(-c2c(F)cccc2Cl)noc1C |  | 10 µM (active)
28 | COC(=O)c1ccc(COc2ccc(/C=C/C(=O)c3ccc(OC)c(CSCC(=O)O)c3)cc2OC)cc1 | -18.3% (inactive) | 
29 | OCCNc1nc(Nc2ccc(Cl)c(Cl)c2)nc2ccccc12 |  | 10 µM (active)
30 | Cc1cccc(C=CC(=O)c2ccc(Cl)cc2)c1 | -8.79% (inactive) | 
31 | c1ccc(-c2nnc(N3CCOCC3)c3ccccc23)cc1 | -6.08% (inactive) | 
32 | Cc1ccc(-c2cc(=O)[nH]c(NCc3ccccc3)n2)cc1 | 12.1% (inactive) | 
33 | COc1cccc(CNC(=O)CN2C(=O)NC(Cc3ccccc3)(c3ccccc3)C2=O)c1 (stereo not given) | 6.36% (inactive) | 
34 | CCNc1nc(-c2cc3ccccc3o2)cs1 | -7.72% (inactive) | 
35 | COc1ccc2nc3n(c(=O)c2c1)-c1ccc(Cl)cc1C(=O)NC3Cc1ccccc1 (stereo not given) | -23.3% (inactive) | 
36 | Cc1ccc(Br)c(NS(=O)(=O)c2cccc(C(=O)N3CCNC(=O)C3)c2)c1 | 21% (inactive) | 
37 | O=C(O)c1ccc(Cn2cnc3c(=S)nc[nH]c32)cc1 | 9.47% (inactive) | 
38 | CSc1ccc(S(=O)(=O)NC2CCCCC2)cc1 | 15.8% (inactive) | 
39 | Cc1cc(C(F)(F)F)nn1-c1nc(-c2ccco2)cc(C(F)(F)F)n1 | -21.2% (inactive) | 
40 | COc1ccc(S(=O)(=O)NC(C)C(=O)N2CCCCCC2)cc1 (stereo not given) | 4.24% (inactive) | 
41 | CCc1ccc(C(CNc2nc(C(F)(F)F)nc3ccccc23)N(C)C)cc1 (stereo not given) | -21.3% (inactive) | 
42 | Cc1nc(Nc2ccc3c(c2)OCCO3)c2nnn(Cc3ccccc3Cl)c2n1 |  | 10 µM (active)
43 | CC(=O)Nc1cccc(Nc2nc(-c3cccs3)nc3ccccc23)c1 |  | 11.2 µM (active)
44 | CCN(CC)CCCNC(=O)c1c(O)c2cc(F)cc3c2n(c1=O)C(C)CC3 (stereo not given) |  | 10 µM (active)
45 | CCOC(=O)C1=C(C)N(C[C@@H]2CC[C@@H](Cc3ccc(-c4ccccc4)cc3)O2)C(=O)NC1c1ccc([N+](=O)[O-])cc1 (stereo not given in full) |  | 11.2 µM (active)
46 | Cn1cc(/C=C/c2nc3ccccc3c(=O)n2-c2cccc([N+](=O)[O-])c2)c2ccccc21 | 1.56% (inactive) | 
47 | CCC1(CC)NC(=O)N(CC(=O)OCC(=O)c2cc(C)c(C)cc2C)C1=O | 0.464% (inactive) | 
48 | COc1ccc(Sc2nc(-c3ccccc3)ncc2OC)cc1 | -21.6% (inactive) | 
49 | CC(OC(=O)c1cc2ccccc2[nH]1)C(=O)N(C)c1ccccc1 (stereo not given) | -6.2% (inactive) | 
50 | CCN(CC)S(=O)(=O)c1ccc2nc(COC(=O)c3n[nH]c4ccccc34)[nH]c2c1 |  | 12.6 µM (active)

Row | Structure (SMILES) | activity change, negative = inhibition | Potency
51 | Cc1ccccc1Nc1nnc(C)c(=O)[nH]1 | 5.21% (inactive) | 
52 | CC(C)OCCCNc1ncnc2c1[nH]c1ccc(F)cc12 |  | 12.6 µM (active)
53 | O=C(c1cc(COc2ccc(F)c(F)c2)on1)N1CCOCC1 | 0.0465% (inactive) | 
54 | Cc1ccc(/C=C/C(=O)OCC(=O)NCc2ccc(Cl)cc2)o1 | 1.37% (inactive) | 
55 | Cc1ccc(S(=O)(=O)N2CCN(C)CC2)cc1 | 19.8% (inactive) | 
56 | O=C(NCc1cccnc1)c1cc(S(=O)(=O)N2CCOCC2)c(Cl)cc1Cl | 10.9% (inactive) | 
57 | O=C(CCN1CCN(C/C=C/c2ccccc2)CC1)Nc1ccccc1Cl | -5.92% (inactive) | 
58 | CS(=O)(=O)c1ccc(C(=O)OCC(=O)NNC(=O)COc2ccc(Cl)cc2)cc1 | 11.5% (inactive) | 
59 | Cc1ccc(S(=O)(=O)N(C)c2ccc(OCC(=O)OCC(=O)N(CC#N)c3ccccc3)cc2)cc1 | 17.5% (inactive) | 
60 | Cc1cccc(OCC(O)Cn2c(=N)n(CCN3CCOCC3)c3ccccc32)c1 (stereo not given) | -11.5% (inactive) | 
61 | COc1ccc(S(=O)(=O)Nc2ccc(S(=O)(=O)N3CCCCC3)cc2)cc1OC | -1.61% (inactive) | 
62 | CC(C)CC[n+]1ccn(C2=C([O-])c3ccccc3C(=O)/C2=N\S(=O)(=O)c2ccccc2)c1 |  | 10 µM (active)
63 | Clc1ccc(Nc2ncnc3c2nnn3Cc2ccccc2)cc1 | 2.81% (inactive) | 
64 | CC(C)(C)c1nc(NCC2CCCO2)c2nnn(Cc3ccccc3)c2n1 (stereo not given) | -19.2% (inactive) | 
65 | CCOC(=O)c1cc(=O)c2ccc(OCc3ccccc3)cc2o1 | 23.8% (inactive) | 
66 | CC(NC(=O)c1ccc(N2CCNCC2)c([N+](=O)[O-])c1)C12CC3CC(CC(C3)C1)C2 (stereo not given) | 17.7% (inactive) | 
67 | CC(C)NC(=S)N1CCN(C(c2ccccc2)c2ccccc2)CC1 | -7.24% (inactive) | 
68 | CCCCn1c(SCC(=O)NCCc2ccc(OC)c(OC)c2)nc2c1c(=O)n(C)c(=O)n2C | -4.19% (inactive) | 
69 | CC(=O)Nc1ccc(NC(=O)CSc2ncnc3c2cnn3Cc2ccccc2)cc1 | -2.76% (inactive) | 
70 | O=C(O[C@@H]1[C@H](Cc2ccccc2)NS(=O)(=O)[C@H]2C[C@@H]3C=C[C@]12O3)c1ccccc1Br | 2.29% (inactive) | 
71 | Cn1c(Cc2cccc3ccccc23)nnc1SCC(=O)N1CCN(c2cccc(Cl)c2)CC1 |  | 3.98 µM (active)
72 | Cc1cc(NC(=O)c2cnn3cccnc23)n(-c2ccccc2)n1 |  | 12.6 µM (active)
73 | Cc1cc(=O)oc2ccc(OCC(=O)O)cc12 | 11% (inactive) | 
74 | COc1ccc(COC(=O)c2n[nH]c3ccccc23)cc1F | -17.8% (inactive) | 
75 | Cc1ccc(CNC(=O)Cn2cnc3c(NCc4ccccc4)ncnc32)o1 | -2.28% (inactive) | 

Row | Structure (SMILES) | activity change, negative = inhibition | Potency
76 | CC[C@]12c3[nH]c4cc(CCC(=O)N(C)C)ccc4c3CCN1C(=O)[C@@H](CC(=O)NCCCN(C)C)C[C@@H]2C(=O)N1CCN(C(=O)c2ccco2)CC1 | 7.67% (inactive) | 
77 | C=CCn1c(=O)n(C)c2c(=O)n(C)c(=O)n(C)c21 | 12.5% (inactive) | 
78 | CCN1C[C@@H]2[C@@H]3C(=O)N(C)C(=O)[C@@H]3[C@](C)(C1=O)N2C(=O)c1ccccc1 | 9.82% (inactive) | 
79 | COc1ccc(-c2c(C)cc3oc(=O)cc(-c4ccccc4)c3c2C)cc1C=O | -7.87% (inactive) | 
80 | O=C(NCCCc1ccccc1)C(=O)NCC1OCCN1S(=O)(=O)c1ccccc1 (stereo not given) | -12.1% (inactive) | 
81 | O=C(C1Cc2ccccc2CN1C(=O)c1ccco1)N1CCN(c2ccccc2)CC1 (stereo not given) | -1.5% (inactive) | 
82 | O=C(OCC(=O)N1CCN(C(=O)c2ccco2)CC1)c1ccc(Cl)c(Cl)c1 | -4.4% (inactive) | 
83 | COc1ccc(S(=O)(=O)N2CCOC23CCN(S(=O)(=O)c2ccc([N+](=O)[O-])cc2)CC3)cc1 | -26.6% (inactive) | 
84 | Cc1c(Cc2ccccc2)c(=O)oc2cc(OCC(N)=O)ccc12 | -5.76% (inactive) | 
85 | O=C(CN1C(=O)NC(Cc2c[nH]c3ccccc23)C1=O)Nc1ccccc1C(F)(F)F (stereo not given) | 10.9% (inactive) | 
86 | O=C(CN1CCN(c2ccccn2)CC1)Nc1ccc(Br)cc1 | 3.8% (inactive) | 
87 | CC(C)(C)OC(=O)NNc1c2ccccc2nc2ccccc12 |  | 2.82 µM (active)
88 | Cc1cccc[n+]1CC(=O)c1ccccc1 | -7.73% (inactive) | 
89 | Cc1ccc(C)c(NC(=S)NNC(=S)Nc2ccc(C(C)C)cc2)c1 |  | 5.62 µM (active)
90 | COc1cccc(NC(=O)CSc2nccn(-c3ccc4c(c3)OCCO4)c2=O)c1 | -25.2% (inactive) | 
91 | Cc1ccc(C(CC(=O)O)Nc2nc(N3CCCCC3)nc(N3CCCCC3)n2)cc1 (stereo not given) | 13% (inactive) | 
92 | COc1ccc(CNC2CCCCC2)cc1 | 3.26% (inactive) | 
93 | O=C(c1cc(-c2ccc(Cl)cc2)on1)N1CCN(c2ccccc2)CC1 | 14.7% (inactive) | 
94 | NC(=O)c1ccc(N2CCCC2)nc1 | 19% (inactive) | 
95 | FC(F)(F)c1cccc(Nc2ncnc3ccccc23)c1 | -26.2% (inactive) | 
96 | CCCCNc1nc2c(c(=O)[nH]c(=O)n2C)n1CCOc1ccccc1 | -4.32% (inactive) | 
97 | O=C1OC[C@@H]2CCCN2C(=O)[C@H](CC(=O)N(CCO)Cc2ccccc2)C/C=C\CC[C@@H]1Cc1ccc(F)cc1 | 6.22% (inactive) | 
98 | O=C(c1cc2cc(F)ccc2[nH]1)N1CCN(c2ccc(F)cc2)CC1 | -3.92% (inactive) | 
99 | O=C1NCC(Nc2ccccc2)C(=O)N1 (stereo not given) | 9.38% (inactive) | 
100 | O=C1C[C@@H]2c3c(cccc3CN1Cc1ccccc1)C[C@@H](O)[C@H]2O | 9.7% (inactive) | 

— PubChem BioAssay AID651820 (National Center for Advancing Translational Sciences (NCATS), 2012)
